Active and inactive are the calls of the source. The rule behind the calls is not given here.
Assay: Pseudomonas biofilm growth suppression – PAO1 strain, BacTiter-Glo luminescence, LB-PBS, primary screen (AID 1144)
Conditions: P. aeruginosa PAO1 biofilm, 12 h, higher = more signal

z-score, inactive:
COc1cc(CO)cc(I)c1O[C@H]1C=C(C(=O)NCCO)C[C@@H](N(CC2CCCCC2)C(=O)c2cc3ccccc3oc2=O)[C@@H]1O -0.143
C=C(CCCC)/C(=C/C[C@@H](OC(=O)c1ccncc1)c1cccc(OCCO)c1)c1cc(C(=O)OC)ccc1OC -1.04
C=CCC(OC(C)=O)[C@@H]1[C@@H](N(Cc2ccc(-c3ccccc3)cc2)C(=O)c2ccc(-c3ccccc3)cc2)c2cc(OCCCO)ccc2N1C(=O)Cc1ccc(OC)cc1 (some centres undefined) 0.318
CC(=O)NCCCC[C@@H]1NC(=O)[C@H]2C[C@@H](C(=O)NCCCCCCN(C)C)[C@@H](c3ccc(O)cc3)N2C1=O -0.181
Cc1ccc(S[C@]2(C(=O)NC(C)C)CC(=O)N(C3Cc4ccccc4C3)[C@@H]2c2ccc(CO)cc2)cc1 -0.132
Cc1ccc(N2C(=O)c3ccccc3[C@](C)(C(=O)NCC(C)C)[C@@H]2c2ccc(CO)cc2)nc1 -0.309
[N-]=[N+]=NCc1ccccc1C[C@]1(C(=O)N2CCCCC2)N=C(c2ccc(OCCCO)cc2)O[C@H]1c1ccccc1CN=[N+]=[N-] 0.447
C=C(CCCC)/C(=C/C[C@H](OC(=O)c1ccncc1)c1cccc(OCCO)c1)c1cc(C(=O)OC)ccc1OC -0.536
O=C(CS)NCCCCCCNC(=O)[C@@H]1C[C@@H]2C(=O)N[C@@H](Cc3ccccc3)C(=O)N2[C@@H]1c1ccc(O)cc1 -0.75
COc1ccc([C@H]2C[C@H]3C(Br)=C[C@]2(OC)C(=O)[C@]32CO2)cc1 -0.64
C=C(C(=O)CC[C@H](OC(=O)c1ccccc1-c1ccccc1C(=O)O)c1ccc(CO)o1)C(C)C -1.11
C#CCCCON=C1C[C@@H](O)[C@@H](O)[C@@H]2[C@@H]3C(=O)N(Cc4ccc5c(c4)OCO5)C(=O)[C@@H]3CC[C@H]12 0.448
COC(=O)c1ccc(C#CC(NP(=O)(c2ccccc2)c2ccccc2)c2ccccc2)cc1 (centres undefined) 0.107
CCOC(=O)C1=CC[C@@H](c2ccc(-c3ccc(OCc4ccccc4)cc3)c(OC)c2)N(S(=O)(=O)c2ccc(C)cc2)[C@H]1c1ccccc1 -1.05
CC(c1ccccc1)C(O)C1C=CC2C(=O)N(C)C(=O)C2N1N(c1ccccc1)c1ccccc1 (centres undefined) -0.131
C=C[C@H](OC)[C@@H](OC(=O)Nc1ccc(SC)cc1)c1ccc(O)c(F)c1 -0.782
C=C(CCCC)C(=O)CC[C@@H](OC(C)=O)c1ccccc1OCCO -0.206
CC(=O)NCCCC[C@@H]1NC(=O)[C@H]2C[C@@H](C(=O)NCCCCCCN(C)C)[C@@H](c3cccc(OCCO)c3)N2C1=O -0.542
CCCC=C(CCC)[C@@H](NS(=O)(=O)c1cccc(C(F)(F)F)c1)c1ccc(C(=O)OC)cc1 -0.109
O=C(NCc1ccccc1)[C@@]1(Cc2ccccc2)COC(c2ccc(OCCCO)cc2)=N1 -0.607
[N-]=[N+]=NCc1ccccc1[C@H]1OC(c2ccc(OCCCO)cc2)=N[C@@]1(Cc1ccccc1N=[N+]=[N-])C(=O)NCc1ccccc1 -0.358
C#CCNC(/C=C/c1ccccc1)CO (centres undefined) -0.558
O=C1C2C=CC(C(O)C(c3ccccc3)c3ccccc3)N(Nc3ccc([N+](=O)[O-])cc3)C2C(=O)N1c1ccccc1 (centres undefined) -1.81
C=C(CCCC)/C(=C/C[C@@H](OC(=O)c1ccncc1)c1ccc(CO)o1)c1cnc2ccccc2c1 -1.26
CCc1cccc(NC(=O)O[C@H]2[C@H](OC(=O)Nc3ccccc3)[C@@H](OC(=O)Nc3ccccc3)[C@@H](OC)O[C@@H]2CO)c1 -0.944
C=CC[C@]1(C(=O)N2CCCCC2)N=C(c2ccc(OCCCO)cc2)O[C@H]1c1ccccc1N=[N+]=[N-] -0.903
C#C[C@H](O[Si](C#Cc1ccccc1)(C(C)C)C(C)C)c1ccccc1 -0.368
CCOC(=O)C1=CC[C@@H](c2ccccc2)N(S(=O)(=O)c2ccc(C)cc2)[C@H]1C 0.165
O=C(N1CCCCC1)[C@@]1(CCS(=O)(=O)c2ccccc2)N=C(c2ccc(OCCCO)cc2)O[C@H]1c1ccccc1 -0.725
